Most compounds without a hit are left out; they make up all but 7.7% or so of the library.
HCMV antiviral – human cytomegalovirus inhibition. HFF cells, HCMV-luciferase reporter, 72 h; stronger effect = lower value. activity change, negative = inhibition, % at 57.5 µM. 410,000 tested, 4.5% active; in the data active = activity change below about -60%; inconclusive = no clear call, values can overlap the other calls; inactive = above about -39%
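Compounds were evaluated in HFFs infected with an HCMV luciferase reporter virus (MOI 1 PFU/cell). Luciferase in lysates collected 72 h post infection served as the replication measure.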
RE007 growth inh – less growth of the S. pombe RE007 Vpr strain | S. pombe RE007 Vpr strain, BacTiter-Glo ATP luminescence, 24 h | Potency, µM (series often up to 92.2 µM), without a hit: top-dose activity change, negative = less growth, hits mostly inhibitors | 360,000 tested, 0.21% active | AID 651644; active = well fitted falling curve with a large enough effect; inconclusive = small, poorly fitted or top-dose-only effect; inactive = no such curve, though single readings can be large or run the other way; note: potency is the fitted concentration of half-maximal effect; nearly all actives have a fitted effect of over 50% in size
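Fission yeast RE007 carrying one integrated HIV-1 vpr copy, seeded at OD 0.01 in PMG+AL medium with 23 nL pinned compound. Grown 24 h at 30 degrees; viability read by BacTiter-Glo luminescence after 5 min.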
Giardia FBPA inh – blocks Giardia fructose-bisphosphate aldolase activity. A8B2U2. purified Giardia FBPA. Potency, µM (top dose mostly 59.6 µM), without a hit: at the highest dose activity, negative = inhibition, most hits filed as inhibitors. 290,000 tested, 0.71% active. AID 2451; note: potency is the fitted concentration of half-maximal effect; nearly all actives have a fitted effect of over 55% in size
Target sequence (A8B2U2 whole entry, looked up): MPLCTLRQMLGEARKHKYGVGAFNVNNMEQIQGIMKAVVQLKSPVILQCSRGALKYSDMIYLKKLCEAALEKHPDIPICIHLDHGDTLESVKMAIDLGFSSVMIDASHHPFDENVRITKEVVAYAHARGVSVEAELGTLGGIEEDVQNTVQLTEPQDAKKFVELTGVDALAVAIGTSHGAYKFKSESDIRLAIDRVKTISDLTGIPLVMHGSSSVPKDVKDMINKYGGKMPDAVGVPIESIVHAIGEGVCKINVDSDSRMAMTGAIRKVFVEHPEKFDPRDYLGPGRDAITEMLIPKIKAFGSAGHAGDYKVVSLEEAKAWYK
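40 nM FBPA preincubated 10 min at RT with compound (up to 57.5 uM final), then substrate plus GAPDH/TPI/NAD/arsenate coupling and diaphorase/resazurin added. Fluorescence read after 20 min at RT, 525/598 nm.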
TbPYK inhibitor – blocks Trypanosoma brucei pyruvate kinase; Q57TT1; TbPYK enzyme, Kinase-Glo Plus ATP luminescence, 45 min; Potency, µM (top dose mostly 76.8 µM), inactives show at the highest dose activity, negative = inhibition, actives largely listed as inhibitors; 410,000 tested, 0.12% active; note: potency is the fitted concentration of half-maximal effect; nearly all actives have a fitted effect of over 50% in size
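Readout: single end-point luminescence (Kinase-Glo Plus, 10 min). Reaction conditions were TbPYK/substrate plus 130 uM ADP, 45 min at RT, pH 7.2 TEA buffer. No-enzyme wells served as controls, and data were normalized before concentration-response fitting.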
FMDV inh – foot and mouth disease virus antiviral activity. FMDV antiviral cell-based qHTS. 410,000 tested, 1.2% active. AID 1159524. Potency, µM (top dose mostly 57.9 µM), without a hit: at the top dose activity change, negative = inhibition, most hits filed as inhibitors; calls by dose curve; tested in HEK293T cells; note: read-out not given here; potency is the fitted concentration of half-maximal effect; nearly all actives have a fitted effect of over 45% in size
Sm TGR block – blocks Schistosoma mansoni thioredoxin glutathione reductase; Q962Y6; Potency, µM (series often up to 114 µM), for the others: at the highest dose activity change, negative = inhibition, most hits filed as inhibitors; 360,000 tested, 3% active; purified TGR, DTNB reduction, TNB absorbance 405 nm; AID 485364; note: potency is the fitted concentration of half-maximal effect; nearly all actives have a fitted effect of over 60% in size
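Kinetic colorimetric format: TGR-catalysed, NADPH-driven DTNB reduction monitored via TNB absorbance. Enzyme dispensed at 20 nM; compound exposure 15 min at room temperature before reaction start.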
An asterisk follows results filed as active; u = inconclusive; x = no result given. Unless noted, calls come from the whole dose curve; as a rule, active = well fitted curve in the direction sought with a large enough effect; inconclusive = small, poorly fitted or top-dose-only effect, or another doubt; inactive = no such curve, though single readings can be large; an effect the other way counts as inactive or inconclusive. % is set by controls: 0 for no effect and ±100 for the full control effect.

SMILES | HCMV antiviral | RE007 growth inh | Giardia FBPA inh | TbPYK inhibitor | FMDV inh | Sm TGR block
CC(C)(C)c1nnc(NC(=O)c2ccc(Cl)nc2)s1 | -13 | -5% | 5µM* | 5% | 35% | 32%
COc1ccc2oc(=N)c(C(=O)Nc3ccc(F)cc3)cc2c1 | -62* | 12% | -7% | -3% | 22% | 2%
O=C(/C=C/c1ccco1)Nc1ccc(N2CCCC2)cc1 | 1 | 3% | 1% | -23% | 40% | -27%
CN1CCCC(CNC(=O)c2cnn(-c3nccc(-c4cccs4)n3)c2C2CC2)C1 (stereo unspecified) | x | x | x | x | -15% | x
O=C(O)c1ccc([N+](=O)[O-])cc1 | 0 | u | x | 1% | -23% | x
Clc1ccc(C2CC(c3ccco3)n3ncnc3N2)cc1Cl (stereo unspecified) | 106 | 5% | -3% | -2% | 0% | 11µM*
Nc1nc(-c2ccccn2)nc(N)c1Cc1ccc(Cl)cc1Cl | -93* | u | -4% | 3% | 6% | 1%
COc1ccc(-c2nc(S(=O)(=O)c3ccccc3)c(N3CCOCC3)o2)cc1 | -22 | 7% | -22% | 7% | 1% | 40µM*
O=[N+]([O-])c1ccc(/C=N/N=C/c2ccc([N+](=O)[O-])o2)o1 | -100* | u | u | 2% | u | 10µM*
COc1cccc(CN2CC(C(=O)NCCc3ccc(C)o3)CCC2=O)c1 (stereo unspecified) | -5 | 14% | x | 2% | -18% | 13µM*
CCCCCC(=O)NNC(=S)NC(=O)c1ccccc1[N+](=O)[O-] | 105 | -13% | -2% | -8% | -22% | 0%
COc1ccc(Nc2c3ccccc3nc3ccccc23)cc1 | -102* | 9% | -19% | -4% | u | -4%
Cc1ccc(S(=O)(=O)Nc2nc(C)c(C(=O)NN)s2)cc1 | -1 | -18% | 11% | -5% | -10% | 71µM*
CC(C)S(=O)(=O)c1oc(-c2ccc(F)cc2)nc1S(=O)(=O)c1ccccc1 | -97* | x | x | -6% | 16µM* | 0.89µM*
CCN(CC)CCSc1nnc2c3ccccc3n(CCc3ccccc3)c2n1 | -79* | -13% | -7% | -7% | -21% | 43%
O=S1(=O)C=C(Sc2nc3ccccc3s2)c2ccccc21 | x | 10µM* | 1% | 2% | 5µM* | 2.2µM*
Cc1ccc2c(c1)C(c1ccc(F)cc1)N(C(=O)c1ccc(S(=O)(=O)N3CCCCC3)cc1)CC(=O)N2 (stereo unspecified) | 4 | x | x | -5% | -14% | 5%
CN1CCN(C(=O)C2=C[C@@H](c3ccccc3)C[C@@H](OCCCCO)O2)CC1 | -21 | -7% | -8% | 1% | -11% | 40µM*
O=C(/C=C/Sc1ccccc1)c1ccccc1 | -83* | u | -3% | 8% | x | 10µM*
CCCCN(C)CCCNC(=O)Cn1ncc2c3ccccc3n(Cc3cc(C)ccc3C)c2c1=O | -99* | x | x | 0% | -22% | -18%
CCCN(CCC)CCCNC(=O)Cn1ncc2c3ccccc3n(Cc3ccccc3F)c2c1=O | -24 | x | x | 3% | -24% | 2%
O=C(/C=C/c1ccco1)N(Cc1cccc(Cl)c1)C1CCS(=O)(=O)C1 (stereo unspecified) | 23 | 7% | -1% | -13% | -13% | 2.8µM*
COc1ccc(C(=O)Nc2nc(-c3nnn(-c4ccc(F)cc4F)c3C)ns2)cc1 | -104* | x | x | 1% | u | 2%
CC[C@H](C)[C@H](NC(=O)[C@H](C)NC(=O)[C@@H](N)C(C)C)C(=O)N[C@H](C(=O)N[C@H](C(=O)N[C@@H](CC(C)C)C(=O)N[C@H](C(=O)N[C@@H](CCCCN)C(=O)O)C(C)C)C(C)C)[C@@H](C)O | x | x | 8% | x | x | x
CC(=O)Nc1ccn(C2OC(C(COC(C)=O)NC(=O)C(CCCCNC(=O)OCc3ccccc3)NC(=O)OC(C)(C)C)C(OC(C)=O)C2OC(C)=O)c(=O)n1 (stereo unspecified) | x | x | 3% | x | x | x
SMILES | HCMV antiviral | RE007 growth inh | Giardia FBPA inh | TbPYK inhibitor | FMDV inh | Sm TGR block
CCC(C)C(=O)OC1CCC=C2C=CC(C)C(CCC3CC(O)CC(=O)O3)C21 (stereo unspecified) | -97* | 6% | x | -9% | -19% | x
O=C(O)CCCN1C(=O)/C(=C/C=C/c2ccco2)SC1=S | u | -5% | 13% | -26% | u | 1.8µM*
Cc1ccc(NC(=O)c2ccc(F)c(S(=O)(=O)N3CCc4ccccc4C3)c2)cc1F | -68* | x | x | 1% | 0% | 10%
CC1(Cn2ccnn2)[C@H](C(=O)O)N2C(=O)C[C@H]2S1(=O)=O (stereo partly specified) | x | x | -7% | -10% | x | x
Cn1c(=O)c2c(nc(CN3CCN(Cc4ccccc4)CC3)n2CCN2CCOCC2)n(C)c1=O | 9 | -16% | -3% | -6% | -2% | 40µM*
CC1CCCN(C(=O)N2c3ccccc3Sc3ccccc32)C1 (stereo unspecified) | -68* | 9% | 2% | -12% | -30% | -20%
NC(=S)NN=C(c1ccccc1)c1ccccc1 | 19 | -9% | u | 2% | -4% | 12%
COc1ccc2ccccc2c1CN1CCCC(n2cc(C(=O)N3CCCC3)nn2)C1 (stereo unspecified) | x | x | x | x | 12% | x
COc1ccc(/C=C/C(=O)OCC(=O)Nc2cc(S(=O)(=O)N(C)C)ccc2Cl)cc1 | -36 | -6% | 3% | -5% | 20% | 0%
CCOc1ccc(NC(=O)COc2ccc(S(=O)(=O)NC3CCCCC3)cc2)cc1 | 10 | x | x | -3% | 0% | -1%
C(#Cc1ccccc1)C[N+]1(CC#Cc2cccc3ccccc23)CCCC1 | -100* | 10% | -24% | -4% | u | u
COc1ccc(Cl)cc1NC(=O)CCS(=O)(=O)c1nc(-c2cccs2)cc(C(F)(F)F)n1 | -94* | x | x | -1% | 32µM* | -27%
Cc1ccc(F)cc1NC(=O)c1ccc(Cn2nc(N3CCN(c4ccccc4)CC3)ccc2=O)o1 | -73* | x | x | -5% | 35µM* | -20%
CCCN1Cc2cccc(C(=O)Nc3ccc(C(C)=O)cc3)c2C1=O | -5 | x | x | 2% | -2% | -6%
CN(C)c1ccc(N/C(=N\S(=O)(=O)c2cccs2)c2ccccc2)cc1 | -68* | -5% | 0% | 2% | 42% | 13%
Cc1ccc2oc(=O)c3cc(C(=O)Nc4ccc(C)c(F)c4)sc3c2c1 | -3 | x | x | 1% | -15% | u
CCOC(=O)c1c(C)c(C(=O)NCc2ccc(Cl)cc2)c(C)n1CC | u | x | x | -3% | -10% | -1%
S=C(NCCc1ccccc1)Nc1ccc(Cl)cc1Cl | -40 | u | 5% | 0% | 59% | 1%
CC(=O)[C@H]1[C@H]([C@H](O)[C@H](O)CO)O[C@](O)(C(=O)O)C[C@@H]1O | 20 | -5% | x | 4% | -9% | 13µM*
Cc1ccc(/C=C2/C(=O)ON=C2c2ccccc2)o1 | 28 | 4% | u | u | u | 5µM*
CCS(=O)(=O)NCCc1csc2nc(-c3ccc(OC)cc3)nn12 | -11 | x | x | 6% | -3% | 13%
COc1cccc(CNC(=O)Cn2nc(N3CCN(c4ccccc4OC)CC3)ccc2=O)c1 | -3 | x | x | 1% | 0% | 11%
N=c1oc2ccc(Br)cc2cc1C(=O)NCc1ccccc1 | -1 | 1% | -1% | 4% | 4% | -4%

Screening results deposited in PubChem by National Center for Advancing Translational Sciences (NCATS).
